NPC1 prom act – qHTS Assay for NPC1 Promoter Activators | Huh7 NPC1 promoter luciferase reporter, 24 h | AID 485313, 2010 | Potency, µM (titrated, usually from 9.22 µM), hits mostly activators | 2.4% of 320,000 active; note: nearly all actives have a fitted effect of over 60% in size
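Stably transfected Huh7 (NPC1 promoter→luciferase), 1500 cells/well in Opti-MEM + 10% FBS, 2 h settle, then compound 24 h at 37 °C. Luminescence after 10 min with Amplite reagent.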
SMN2 splice enh – qHTS Assay for Enhancers of SMN2 Splice Variant Expression; HEK293 SMN2-luciferase splicing reporter, luminescence, 30-36 h; Potency, µM (top dose mostly 46.1 µM), actives largely listed as activators; 2.8% of 210,000 active; AID 1458, 2008; note: nearly all actives have a fitted effect of over 55% in size
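HEK293 cells carry an SMN2 minigene-luciferase reporter in which exon 7 inclusion puts luciferase in frame. Cells were seeded at 2000 cells/well, attached for 10-12 hours, then exposed to compounds for 30-36 hours at 37C before ONE-Glo luminescence.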
ELG1 genotox – qHTS screen for small molecules that induce genotoxicity in human embryonic kidney (HEK293T) cells expressing luciferase-tagged ELG1; HEK293T ELG1-luciferase reporter, luminescence, 16 h; Potency, µM (doses to about 46 µM), hits mostly activators; 1.3% of 330,000 active; AID 504466, 2011; note: nearly all actives have a fitted effect of over 60% in size
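ELG1-luciferase HEK293T cells, 2,000/well; compound pinned in; 16 hr, 37 °C, 5% CO2; ONE-Glo, 30 min RT; luminescence on CCD imager.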
ELG1 DNA repair – qHTS screen for small molecules that inhibit ELG1-dependent DNA repair in human embryonic kidney (HEK293T) cells expressing luciferase-tagged ELG1. HEK293T ELG1-luciferase reporter, luminescence, 16 h; DNA damage induced by 5-fluorouridine. Potency, µM (series often up to 46.1 µM), hits mostly inhibitors. 2.3% of 330,000 active. AID 504467, 2011; note: nearly all actives have a fitted effect of over 55% in size
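HEK293T cells expressing luciferase-tagged ELG1 (2,000/well) received 5-Fluorouridine plus compound or DMSO for 16 hr at 37 °C. Luciferase was read by ONE-Glo luminescence after 30 min at room temperature.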
FLuc modulator – qHTS profiling assay for firefly luciferase inhibitor/activator using purifed enzyme and Km concentrations of substrates (counterscreen for miR-21 project). 6.9% of 360,000 active. purified FLuc, Km substrates, luminescence inhibition. Potency, µM (series often up to 57.5 µM), hits mostly inhibitors; note: nearly all actives have a fitted effect of over 55% in size
Target sequence (P08659 whole entry, looked up): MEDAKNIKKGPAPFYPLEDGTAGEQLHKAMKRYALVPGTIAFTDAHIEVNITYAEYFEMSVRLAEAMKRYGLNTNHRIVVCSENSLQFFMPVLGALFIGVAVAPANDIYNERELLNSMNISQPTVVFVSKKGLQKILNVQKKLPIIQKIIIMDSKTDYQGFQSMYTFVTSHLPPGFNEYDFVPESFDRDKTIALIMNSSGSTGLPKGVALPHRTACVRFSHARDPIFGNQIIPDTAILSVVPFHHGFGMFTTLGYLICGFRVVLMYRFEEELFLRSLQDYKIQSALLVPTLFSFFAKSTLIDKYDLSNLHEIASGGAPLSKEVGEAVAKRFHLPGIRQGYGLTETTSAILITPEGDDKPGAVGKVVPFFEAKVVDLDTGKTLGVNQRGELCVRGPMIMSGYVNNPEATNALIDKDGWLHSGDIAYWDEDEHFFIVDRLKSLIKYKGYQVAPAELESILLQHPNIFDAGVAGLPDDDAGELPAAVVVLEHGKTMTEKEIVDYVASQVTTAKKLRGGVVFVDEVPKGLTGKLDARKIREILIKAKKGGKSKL
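Purified P. pyralis luciferase, 10 nM final, with Km-level 10 uM D-luciferin and 10 uM ATP in 50 mM Tris acetate pH 7.5, 10 mM Mg acetate, 0.01% Tween-20, 0.05% BSA; 6-point qHTS titration about 60 µM downward; luminescence read.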
Rab9 prom act – qHTS Assay for Rab9 Promoter Activators | AID 485297, 2010 | Huh7 Rab9 promoter-luciferase reporter, luminescence, 24 h | Potency, µM (top dose mostly 9.22 µM), actives largely listed as activators | 2.8% of 320,000 active; note: nearly all actives have a fitted effect of over 60% in size
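Steps: seed 1500 Huh7 Rab9-luc cells per well, rest 2 h at 37 °C; add compound in DMSO; incubate 24 h; add luciferase reagent, 10 min ambient; read luminescence.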
Hits are given with their value; - = inactive; ? = inconclusive; . = no result given; [ ] = another dose, or the depositor's remark. A selection: hits, their analogues and other compounds. The true share with any hit is near 9.4%. Calls come from the whole dose curve; as a rule, active = well fitted curve in the direction sought with a large enough effect; inconclusive = small, poorly fitted or top-dose-only effect, or another doubt; inactive = no such curve, though single readings can be large; an effect the other way counts as inactive or inconclusive.

SMILES | NPC1 prom act | SMN2 splice enh | ELG1 genotox | ELG1 DNA repair | FLuc modulator | Rab9 prom act
COc1ccc(Cl)cc1NCc1nnc2n1CCCCC2 | . | . | . | . | - | .
CS(=O)(=O)Nc1ccc(-c2cn3c(n2)SCC3)cc1 | - | . | - | ? | ? | -
COC(=O)c1ccc(COc2ccc3c(C)c(C)c(=O)oc3c2C)o1 | ? | - | - | ? | 4.8µM | ?
CC(=O)Nc1ccc(NC(=O)C2CCN(S(=O)(=O)c3ccc4c(c3)CCCC(=O)N4)CC2)cc1 | . | . | . | . | - | .
O=C1c2ccccc2CCCC12N=NCC2c1cccc2ccccc12 (configuration not stated) | - | - | - | - | - | -
COc1ccc(CCNC(=O)c2cnc3sc(N4CCOCC4)nn3c2=O)cc1OC | . | . | . | . | - | .
COc1cccc(CS(=O)(=O)c2nnnn2-c2ccc(F)cc2Br)c1 | . | - | . | . | . | .
COc1ccc(C(=O)Nc2nc3ccc(OC)cc3s2)cc1 | 2.51µM | . | ? | ? | 1.69µM | ?
COc1ccc(C(=O)NCC(=O)N=Nc2c(O)n(Cc3ccccc3)c3ccccc23)cc1OC | - | - | - | ? | - | -
Oc1ccccc1-c1cc(-c2ccccc2)no1 | 5.62µM | 3.16µM | ? | ? | 0.849µM | ?
CN(C)c1ccc(NC(=O)Cn2c(SCc3ccc(F)cc3)nc3cccnc32)cc1 | . | . | . | . | - | .
CCOc1ccc(Nc2nc(N3CCCC3)nc(N3CCN(c4ccc(OC)cc4)CC3)n2)cc1 | - | - | - | - | - | -
Cn1c(=O)c(C(=O)COC(=O)c2cc(-c3ccco3)nc3ccccc23)c(N)n(CC2CC2)c1=O | - | - | - | 6.51µM | ? | -
CCCC(=O)Nc1nc(-c2ccccc2)ns1 | ? | ? | - | ? | 17µM | ?
Cc1ccc2oc(C(=O)Nc3ccc(S(=O)(=O)Nc4nc(C)cc(C)n4)cc3)cc(=O)c2c1 | . | - | . | . | - | .
FC(F)Sc1ccc(NC(=S)NCC2CCCCC2)cc1 | - | - | ? | - | 24µM | -
COc1cc([N+](=O)[O-])ccc1-c1ccc(/C=N/NC(=O)c2ccccc2O)o1 | - | . | - | 15µM | ? | -
Cc1c(NC(=O)c2cccc(-c3cc4ccccc4oc3=O)c2)cccc1-c1nc2ncccc2o1 | - | - | - | 13µM | ? | -
Nc1ncnc2c1ncn2[C@H]1O[C@@H](C(=O)O)[C@@H](O)[C@H]1O | . | -[9.22 µM] | . | . | . | .
O=C(O)CC(C(=O)O)N1C(=O)/C(=C/c2ccc(-c3nc4ccccc4s3)o2)SC1=S (configuration not stated) | - | - | - | - | 19µM | -
C=CCn1c(C)cc(C(=O)COC(=O)c2cncc(Br)c2)c1C | - | . | - | ? | 1.9µM | ?
O=C(Cc1ccccc1)Nc1cc(-c2nc3cc(Cl)ccc3o2)ccc1Cl | . | ? | . | . | - | .
CCCOc1ccc(C(=O)Nc2cccc(NC(=O)c3cccc(Cl)c3)c2)cc1 | . | - | . | . | 12µM | .
COc1ccc(CCNC(=S)N2CCC(Cc3ccccc3)CC2)cc1OC | - | - | - | 9.2µM | - | -
CC(=O)Nc1cccc(-c2nc3ccc(NC(C)=O)cc3[nH]2)c1 | - | - | - | - | 15µM | -
SMILES | NPC1 prom act | SMN2 splice enh | ELG1 genotox | ELG1 DNA repair | FLuc modulator | Rab9 prom act
CCOC(=O)N1CCC(NC(=O)CS(=O)(=O)Cc2nc(-c3cccc(OC)c3)oc2C)CC1 | - | - | - | ? | - | -
COc1ccc2cc3cc(C(=O)N4CCCCC4C)oc3nc2c1 (configuration not stated) | 1.1µM | . | 2.3µM | ? | 3.4µM | 0.45µM
COc1ccc([C@]23Cc4ccccc4C(O2)c2c(cc(-c4ccccc4)oc2=O)O3)cc1 | -[1.84 µM] | . | . | . | -[11.5 µM] | -[1.84 µM]
Cc1nc(C)c(-c2csc(Nc3ccc(O)c(C(=O)O)c3)n2)s1 | - | . | - | - | 9.5µM | -
CN(C)S(=O)(=O)c1ccc(C(=O)NCCSc2ccc(Br)cc2)cc1 | - | - | - | - | - | -
CC1CCN(S(=O)(=O)c2ccc3c(ccc(=O)n3CC(=O)Nc3ccc(C(C)C)cc3)c2)CC1 | . | . | . | . | - | .
CSCC[C@H](NC(=O)[C@H](Cc1ccccc1)NC[C@@H](NC[C@@H](N)CS)C(C)C)C(=O)O | . | - | . | . | . | .
CCOc1ccccc1CNC(=O)c1ccc2nc(N3CCC(C)CC3)sc2c1 | . | - | . | . | ? | .
COc1ccc2oc(=O)c(-c3csc(Nc4cccc(O)c4)n3)cc2c1 | - | ? | - | 26µM | 1.7µM | -
Cc1ccc(O)c(N/C=C/C(=O)c2ccc(F)cc2)c1 | - | . | 21µM | ? | 2.4µM | -
CCN(CC)CCNC(=O)C(=O)Nc1cc2c3c(c1)CCC(=O)N3CCC2 | - | . | - | ? | - | -
CCCNC(=O)CCC(=O)N1Cc2cccc(OC)c2Oc2ncccc21 | . | . | . | . | - | .
c1ccc2c(c1)Cn1nnnc1-2 | - | - | - | - | - | -
CCCCCCSC1=C(C#N)C(=O)NC2(CCCCC2)S1 | - | - | ? | ? | 24µM | -
O=C1OC(c2ccc(F)cc2)=C/C1=C\c1ccc(O)cc1 | - | . | - | - | 11µM | -
Cc1cccc(N2CCN(S(=O)(=O)c3ccc4c(c3)C(C(C)C)C(=O)N4)CC2)c1C (configuration not stated) | . | . | . | . | - | .
CCOC(=O)C1=C(O)/C(=C/c2cn(CC(=O)N3CCCC3)c3ccccc23)SC1=Nc1ccccc1 | - | - | - | 4.11µM | ? | -
C=CCC(C)(O)c1ccccc1 (configuration not stated) | . | - | . | . | . | .
Cc1nc2c(ccc3nc(NC(=O)c4ccc5c(c4)OCCO5)sc32)s1 | 0.32µM | ? | ? | ? | 0.21µM | 0.71µM
COc1ccccc1N1C(=O)S/C(=C\c2ccc(C)s2)C1=O | ? | . | ? | ? | - | 3.5µM
c1cc(-c2noc(CCC3CCCC3)n2)ccn1 | - | ? | ? | ? | ? | -

Bioassay records (PubChem)
